Reference: the supplement of paper PMC10981050
Counter-ions that a name gives are not always drawn.

System: K562
Assay: cell viability relative to vehicle control; higher = less cytotoxic
Details: 10 µM; SRSF2 genotype: SRSF2 wt/wt
Procedure, shortened: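 Each screen used CRISPR-edited mutant and wild-type clones from four leukaemia lines. Compounds were acoustically dispensed at a single 10 µM dose, and CellTiter-Glo luminescence was read after 48 h with the supernatant first removed. Viability was analysed in Genedata Screener and given as percent of the on-plate vehicle control.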

**Q.** Which cell viability does the source give for `COc1cc(C=O)c([N+](=O)[O-])cc1OC` here?
**A.** 110%

**Q.** How did the cell viability turn out when `CCOc1ccccc1OCCN[C@H](C)Cc1ccc(OC)c(S(N)(=O)=O)c1` [Tamsulosin hydrochloride] was run?
**A.** 98.3%

**Q.** Which cell viability does the source give for `O=C1CC(=O)c2c(Cl)c(Cl)c(Cl)c(Cl)c21` here?
**A.** 92.2%

**Q.** How did the cell viability turn out when `CO/N=C(\C(=O)N[C@@H]1C(=O)N2C(C(=O)O)=C(CSC(=O)c3ccco3)CS[C@H]12)c1csc(N)n1` [Ceftiofur hydrochloride] was run?
**A.** 83.7%

**Q.** With `CC1=CC(=O)CC(C)(C)C1=O` [Ketoisophorone] as the molecule, how does the cell viability read?
**A.** 100%

**Q.** How did the cell viability turn out when `CO[C@@]12[C@H](COC(N)=O)C3=C(C(=O)C(C)=C(N)C3=O)N1C[C@@H]1N[C@@H]12` [Mitomycin C] was run?
**A.** 21%

**Q.** For `O=c1cc(-c2ccc(O)c(O)c2)oc2cc(O)cc(O)c12` [Luteolin], which cell viability is on record?
**A.** 85.5%

**Q.** With `Cc1cc(C2CCCCC2)n(O)c(=O)c1` [Ciclopirox ethanolamine] as the molecule, how does the cell viability read?
**A.** 47.2%

**Q.** Which cell viability does the source give for `N[C@@H]1CN(c2c(F)cc3c(=O)c(C(=O)O)cn([C@@H]4C[C@@H]4F)c3c2Cl)CC12CC2` [Sitafloxacin hydrate] here?
**A.** 91.9%

**Q.** How did the cell viability turn out when `COCCCN1CCC(NC(=O)c2cc(Cl)c(N)c3c2OCC3)CC1` [Prucalopride] was run?
**A.** 81.5%

**Q.** How did the cell viability turn out when `COc1cc2nc(N3CCCC3)nc(NCCCCCN3CCCC3)c2cc1OC` was run?
**A.** 4.26%

**Q.** How did the cell viability turn out when `O=C(O)c1ccc2c(c1)C(=O)c1ccccc1C2=O` [Anthraquinone-2-carboxylic Acid] was run?
**A.** 92.5%

**Q.** With `C[C@@H]1O[C@@H]1P(=O)(O)O` [fosfomycin tromethamine] as the molecule, how does the cell viability read?
**A.** 100%

**Q.** Which cell viability does the source give for `CCCCCCCCCC[C@H](C(=O)O)[C@]1(C(=O)O)CCC(=O)O1` [Spiculisporic Acid] here?
**A.** 103%

**Q.** Which cell viability does the source give for `CC1(C)CCC2(C(=O)O)C(O)CC3(C)C(=CCC4C5(C)CC(O)C(O)C(C)(CO)C5CCC43C)C2C1` (stereo not given) [Polygalacic acid] here?
**A.** 103%

**Q.** `C[C@H]1[C@H](NC(=O)/C(=N\OC(C)(C)C(=O)O)c2csc(N)n2)C(=O)N1S(=O)(=O)O` [Aztreonam (Azactam, Cayston)] was tested. Which cell viability did it give?
**A.** 109%

**Q.** For `C#C[C@]1(O)CC[C@H]2[C@@H]3CCc4cc(O)ccc4[C@H]3CC[C@@]21C` [Ethinyl Estradiol], which cell viability is on record?
**A.** 65%

**Q.** How did the cell viability turn out when `CC(C)COc1ccc(CNC(=O)N(Cc2ccc(F)cc2)C2CCN(C)CC2)cc1` [Pimavanserin] was run?
**A.** 0.75%

**Q.** How did the cell viability turn out when `Oc1cc(O)c2c(c1)OC(c1ccc(O)c(O)c1)C(O)C2` (single isomer, unassigned; (+)) [(+)-Catechin hydrate] was run?
**A.** 103%

**Q.** How did the cell viability turn out when `Cc1ccc([C@@H]2O[C@H](CO)[C@@H](O)[C@H](O)[C@H]2O)cc1Cc1ccc(-c2ccc(F)cc2)s1` [Canagliflozin] was run?
**A.** 99.7%

**Q.** How did the cell viability turn out when `Nc1ncnc2c1c(-c1cnc3[nH]ccc3c1)nn2C1CCCC1` was run?
**A.** 9.11%

**Q.** `COc1ccc(-c2oc3c(CC=C(C)C)c(O)cc(O)c3c(=O)c2O[C@@H]2O[C@@H](C)[C@H](O)[C@@H](O)[C@H]2O)cc1` [Baohuoside I] was tested. Which cell viability did it give?
**A.** 90.4%

**Q.** How did the cell viability turn out when `OC1CCC(Oc2cccc3cnc(Nc4ccc5nc[nH]c5c4)nc23)CC1` (stereo not given) was run?
**A.** 32.7%

**Q.** For `CC(C)(C)c1[nH]cnc1/C=c1\[nH]c(=O)/c(=C/c2ccccc2)[nH]c1=O` [NPI-2358 (Plinabulin)], which cell viability is on record?
**A.** 31.4%

**Q.** Which cell viability does the source give for `CN(C)C(=O)c1ccc(S(=O)(=O)c2ccc(NC(=O)C(C)(O)C(F)(F)F)c(Cl)c2)cc1` (stereo not given) here?
**A.** 74.2%

**Q.** How did the cell viability turn out when `CN(C)C(=O)COC(=O)Cc1ccc(OC(=O)c2ccc(NC(=N)N)cc2)cc1` [Camostat Mesilate (FOY-305)] was run?
**A.** 96.3%

**Q.** With `C[C@@H]1COC(Nc2ccc3ncnc(Nc4ccc(OCc5nccs5)c(Cl)c4)c3c2)=N1` [Varlitinib] as the molecule, how does the cell viability read?
**A.** 88.1%

**Q.** `CCOC(=O)[C@H](CCc1ccccc1)N[C@H]1CS[C@H](c2cccs2)CN(CC(=O)O)C1=O` [Temocapril HCl] was tested. Which cell viability did it give?
**A.** 98.8%

**Q.** How did the cell viability turn out when `Nc1ccn([C@H]2CC[C@@H](CO)O2)c(=O)n1` [Zalcitabine] was run?
**A.** 111%

**Q.** `OCCOCCN1CCN(Cc2cccc(Oc3ccccc3)c2)CC1` was tested. Which cell viability did it give?
**A.** 94%

**Q.** With `CC(C)[C@H]1CC[C@H](C(=O)N[C@H](Cc2ccccc2)C(=O)O)CC1` [Nateglinide (Starlix)] as the molecule, how does the cell viability read?
**A.** 98.8%

**Q.** With `Nc1ccc(O)c(C(=O)O)c1` [Mesalamine (Lialda)] as the molecule, how does the cell viability read?
**A.** 90.1%

**Q.** How did the cell viability turn out when `NCCCCCN` [Cadaverine] was run?
**A.** 99.5%

**Q.** With `CN[C@@H](C)C(=O)N[C@H](C(=O)N1CCC[C@H]1c1nc(C(=O)c2ccc(F)cc2)cs1)C1CCCCC1` as the molecule, how does the cell viability read?
**A.** 89.4%

**Q.** `Nc1[nH]c(=O)ncc1Br` [5-Bromocytosine] was tested. Which cell viability did it give?
**A.** 105%
